Reference: PubChem BioAssay
Calls of active or inactive are those of the source. Unless noted, the rule behind the calls is not given here.

Key:
[1] = HepG2 liver cancer cell viability effects, profiling panel, resazurin fluorescence, 24 h, PK04 Diversity Set (AID 1172); conditions: higher = more signal; note: test concentration not given here
[2] = basal S. cerevisiae growth modulation, no modifier, primary screen, OD600, strain BY4716, 24 h, basal condition (AID 1173); conditions: OD600, 24 h, higher = more signal, called active from +8 up or from −8 down
[3] = MM1S myeloma cell viability, profiling panel, resazurin fluorescence, basal, 24 h, PK04 Diversity Set (AID 1174); conditions: higher = more signal, called active from +8 up or from −8 down;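 note: MM1S multiple myeloma cell line; test concentration not given here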
[4] = target: Dihydroorotate dehydrogenase (quinone), mitochondrial (Plasmodium falciparum (isolate 3D7)) (UniProt Q08210); test: PfDHODH enzyme inhibitors, primary screen, biochemical, C-terminal His tag, absorbance 600 nm (AID 1175); conditions: DCIP absorbance 600 nm, higher = more signal, called active from +8 up or from −8 down;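 note: recombinant parasite enzyme with a five histidine tag at its C terminus; test concentration not given here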
[5] = P. aeruginosa biofilm formation inhibitors, primary screen, strain PAO1, LB-PBS medium, absorbance 600 nm (AID 1176); note: test concentration not given here; conditions: P. aeruginosa PAO1 growth/biofilm, A600, 12 h; higher = more signal
[6] = S. cerevisiae RM11-1a growth modifiers, primary screen, strain RM11-1a, OD600, basal, 24 h (AID 1177); conditions: OD600, 24 h, higher = more signal, called active from +8 up or from −8 down;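 note: cultures grown under basal conditions with no added stressor; test concentration not given here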
[7] = E. coli acrAB mutant growth effects, primary screen, E. coli filamentation inducers, strain DRC39, OD650, 24 h (AID 1178); conditions: higher = more signal, called active from +8 up or from −8 down;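 note: growth measured as culture turbidity by optical density at 650 nm; test concentration not given here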
[8] = E. coli acrAB mutant growth effects, primary screen, E. coli filamentation inducers, strain DRC39, OD650, 48 h (AID 1179);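 note: screen aims at cell division blockers that make cells filament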; conditions: E. coli DRC39 delta-acrAB growth, higher = more signal, called active from +8 up or from −8 down
[9] = RPMI8226 myeloma cell viability, profiling panel, resazurin fluorescence, basal, 24 h, PK04 Diversity Set (AID 1180); conditions: higher = more signal;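 note: RPMI8826 multiple myeloma cell line at 5000 cells per well; test concentration not given here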
[10] = target: E3 ubiquitin-protein ligase XIAP (Homo sapiens) (UniProt P98170); test: XIAP binders, primary screen, biophysical, small-molecule microarray, fluorescence 635 nm (AID 1181); conditions: small-molecule microarray binding, higher = more signal;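 note: score merges 667 nm emission and signal to noise over triplicate slides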
E3 ubiquitin-protein ligase XIAP (Homo sapiens), sequence (P98170 whole entry, looked up): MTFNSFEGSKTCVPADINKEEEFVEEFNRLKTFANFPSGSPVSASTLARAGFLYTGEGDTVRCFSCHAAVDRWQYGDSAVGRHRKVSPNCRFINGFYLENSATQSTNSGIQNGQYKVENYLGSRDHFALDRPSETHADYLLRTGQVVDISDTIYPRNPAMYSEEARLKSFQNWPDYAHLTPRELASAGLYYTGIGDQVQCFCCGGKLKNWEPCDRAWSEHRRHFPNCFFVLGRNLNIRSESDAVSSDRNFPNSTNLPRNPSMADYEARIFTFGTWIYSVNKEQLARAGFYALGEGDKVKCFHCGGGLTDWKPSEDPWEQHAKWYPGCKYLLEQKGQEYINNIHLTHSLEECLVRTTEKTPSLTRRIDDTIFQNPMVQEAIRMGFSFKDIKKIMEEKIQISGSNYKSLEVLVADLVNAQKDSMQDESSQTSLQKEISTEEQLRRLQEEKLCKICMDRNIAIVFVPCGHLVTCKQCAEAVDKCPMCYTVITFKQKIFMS

Dihydroorotate dehydrogenase (quinone), mitochondrial (Plasmodium falciparum (isolate 3D7)), sequence (Q08210 whole entry, looked up): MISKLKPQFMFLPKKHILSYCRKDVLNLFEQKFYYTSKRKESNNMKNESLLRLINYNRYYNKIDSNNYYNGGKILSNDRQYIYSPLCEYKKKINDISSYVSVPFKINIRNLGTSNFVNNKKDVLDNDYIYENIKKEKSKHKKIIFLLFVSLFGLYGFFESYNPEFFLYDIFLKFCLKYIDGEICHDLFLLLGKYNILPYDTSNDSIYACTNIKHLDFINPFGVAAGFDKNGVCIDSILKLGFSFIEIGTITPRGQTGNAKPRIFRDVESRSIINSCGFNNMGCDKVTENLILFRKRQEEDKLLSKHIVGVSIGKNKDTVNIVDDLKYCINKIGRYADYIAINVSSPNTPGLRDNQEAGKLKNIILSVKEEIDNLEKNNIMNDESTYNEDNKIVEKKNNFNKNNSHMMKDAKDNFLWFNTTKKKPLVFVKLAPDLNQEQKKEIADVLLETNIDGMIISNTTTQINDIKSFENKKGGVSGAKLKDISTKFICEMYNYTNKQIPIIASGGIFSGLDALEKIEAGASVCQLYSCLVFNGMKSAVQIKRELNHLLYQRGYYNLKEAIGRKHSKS

SMILES | z-score [1] | z-score [2] | z-score [3] | composite z-score [4] | z-score [5] | z-score [6] | z-score [7] | z-score [8] | z-score [9] | composite z-score [10]
C[C@H]1C2=C3C(CC[C@H]4C(OCc5ccc(F)cc5C(F)(F)F)OC[C@](C)([C@@H]34)N(C(=O)OC(C)(C)C)C2)C(CO)C1CO (stereo not given in full) | -1.49 | 0.964 (inactive) | -2.08 (inactive) | -0.108 (inactive) | 2.31 (inactive) | 1.04 (inactive) | -1.36 (inactive) | -0.895 (inactive) | -1.62 | 0.147
CC(C)C(O)C1C=CC2C(=O)N(C)C(=O)C2N1N(c1ccccc1)c1ccccc1 (stereo not given) | 0.207 | 0.72 (inactive) | -1.62 (inactive) | 0.85 (inactive) | 0.186 (inactive) | 0.879 (inactive) | -0.841 (inactive) | 0.195 (inactive) | -0.583 | 0.23
C=C(/C(=C/C[C@@H](OC(=O)c1ccncc1)c1ccc(OCCO)cc1)c1cc(C(=O)OC)ccc1OC)C(C)C | 1.54 | 0.542 (inactive) | 0.288 (inactive) | -0.444 (inactive) | 0.224 (inactive) | -0.0338 (inactive) | 0.945 (inactive) | 0.52 (inactive) | 0.352 | -0.0916
CN1C(=O)[C@@]2(CCS(=O)(=O)c3ccccc3)N=C(c3ccc(OCCCO)cc3)O[C@H]2c2ccccc21 | 0.316 | 0.369 (inactive) | 0.718 (inactive) | 0.0865 (inactive) | -0.469 (inactive) | 0.64 (inactive) | 0.606 (inactive) | 0.946 (inactive) | -1.09 | 0.205
C[C@@H](OCc1ccccc1)C1NC(=O)[C@@]23C(=O)N[C@@H](Cc4ccccc4)C2[C@H](C)[C@@]2(C)O[C@H]2C3/C=C/C/C=C\CNC(=O)CNC1=O (stereo not given in full) | -0.816 | -0.303 (inactive) | -0.555 (inactive) | -0.402 (inactive) | 0.662 (inactive) | -0.509 (inactive) | 0.0899 (inactive) | -0.754 (inactive) | -0.724 | -0.0351
C=C[C@@H](COC(C)=O)NS(=O)(=O)c1ccc(Br)cc1 | -1.44 | -11.8 (active) | -1.82 (inactive) | -0.502 (inactive) | -0.152 (inactive) | 0.628 (inactive) | -0.528 (inactive) | 0.0818 (inactive) | -0.978 | -0.184
[N-]=[N+]=NCc1ccccc1C[C@]1(C(=O)NCC(O)CO)N=C(c2ccc(OCCCO)cc2)O[C@H]1c1ccccc1CN=[N+]=[N-] (stereo not given in full) | -0.459 | -0.804 (inactive) | -0.449 (inactive) | -0.212 (inactive) | 1.09 (inactive) | 0.18 (inactive) | 0.78 (inactive) | -0.012 (inactive) | -0.881 | -0.149
COC(=O)[C@@]1(Cc2ccc(OC)cc2)[C@H]2c3cc(C(=O)N4CCCC4)n(CCc4cc5ccccc5[nH]4)c3C[C@H]2CN1C(=O)c1ccccc1 | -0.406 | 1.3 (inactive) | -1.24 (inactive) | 0.203 (inactive) | 0.756 (inactive) | 1.03 (inactive) | 0.009 (inactive) | -0.655 (inactive) | -0.818 | -0.0685
COCCCNC(=O)[C@]1(CCC(=O)OC(C)(C)C)N=C(c2ccc(OCCCO)cc2)O[C@@H]1c1ccccc1 | -0.402 | 0.397 (inactive) | -0.121 (inactive) | 0.152 (inactive) | 0.413 (inactive) | 0.0279 (inactive) | -0.286 (inactive) | -0.0848 (inactive) | -0.354 | 0.081
O=C1O[C@@H](c2ccccc2)[C@@H](c2ccccc2)N2[C@@H](c3ccccc3OCCO)[C@]3(C(=O)Nc4ccc(C#CCCO)cc43)[C@@H](C(=O)N3CCN(c4ncccn4)CC3)[C@H]12 | 0.261 | 1.73 (inactive) | -0.901 (inactive) | 0.286 (inactive) | 0.393 (inactive) | 2.47 (inactive) | 0.245 (inactive) | -0.289 (inactive) | -1.7 | -0.0622
C=C(/C(=C/C[C@@H](OC(=O)c1ccncc1)c1ccccc1OCCO)c1cc(C(=O)OC)ccc1OC)C(C)C | -0.0182 | -0.0905 (inactive) | -0.9 (inactive) | -1.82 (inactive) | 0.424 (inactive) | -0.0487 (inactive) | 0.315 (inactive) | 0.227 (inactive) | -0.722 | 0.153
CN(C)C(=O)[C@@]1(Cc2ccccc2N=[N+]=[N-])COC(c2ccc(OCCCO)cc2)=N1 | 1.44 | -4.24 (inactive) | -0.0135 (inactive) | 0.369 (inactive) | -0.497 (inactive) | 0.481 (inactive) | 0.632 (inactive) | 1.42 (inactive) | 0.816 | 0.194
NC(N)=NCc1cn(CCc2c[nH]c3ccccc23)nn1 | -0.739 | 0.274 (inactive) | -0.237 (inactive) | -26.7 (active) | 0.0429 (inactive) | 0.191 (inactive) | 0.148 (inactive) | -0.0579 (inactive) | -0.533 | -0.163
COc1ccc(NN2C(C(O)c3ccco3)C=CC3C(=O)N(C4CCCCC4)C(=O)C32)cc1 (stereo not given) | 0.502 | -1.11 (inactive) | -1.59 (inactive) | 0.181 (inactive) | 0.546 (inactive) | -0.0552 (inactive) | -0.624 (inactive) | -0.109 (inactive) | -1.55 | 0.065
COCCOC(=O)N1C(=O)[C@@]2(c3cc(C#CCC(C(=O)OC)C(=O)OC)ccc31)[C@H](c1ccc(OCCO)cc1)N1[C@H](c3ccccc3)[C@H](c3ccccc3)OC(=O)[C@H]1[C@@H]2C(=O)N1CCN(c2ncccn2)CC1 | 1.27 | 0.588 (inactive) | -0.199 (inactive) | 1.35 (inactive) | 2.06 (inactive) | 1.82 (inactive) | 0.362 (inactive) | -0.108 (inactive) | 0.262 | -0.22
C=C(C(=O)CC[C@H](OC(C)=O)c1cccc(OCCO)c1)C(C)C | -1.23 | -0.105 (inactive) | -0.748 (inactive) | -0.781 (inactive) | -0.411 (inactive) | 0.0297 (inactive) | -1.04 (inactive) | -0.86 (inactive) | -0.559 | 0.0454
C=CC[C@@H](OC(=O)Nc1ccc(OC)cc1)c1ccc(OCCO)cc1 | -0.197 | -3.85 (inactive) | -0.561 (inactive) | 0.251 (inactive) | 0.438 (inactive) | -0.373 (inactive) | 0.411 (inactive) | -0.103 (inactive) | -0.365 | 0.206
CCOC(=O)C1=CC[C@@H](c2ccccc2)N(S(=O)(=O)c2ccc(C)cc2)C1 | -0.842 | 1.39 (inactive) | -1.31 (inactive) | 0.806 (inactive) | 0.465 (inactive) | 1.82 (inactive) | -0.866 (inactive) | -0.869 (inactive) | -2.53 | 0.0975
CC(C)N1CC=CC23O[C@@H]4C=CCCOC(=O)C4[C@H]2C(=O)N(CCO)[C@@H]3C1=O (stereo not given in full) | 1.74 | -0.913 (inactive) | 0.839 (inactive) | -2.29 (inactive) | 0.525 (inactive) | -0.199 (inactive) | -0.141 (inactive) | -0.327 (inactive) | 0.475 | -0.251
CC(C)(C)OC(=O)CC[C@@]1(C(=O)O)N=C(c2ccc(OCCCO)cc2)O[C@@H]1c1ccccc1CN=[N+]=[N-] | 0.911 | -0.496 (inactive) | -0.378 (inactive) | 0.221 (inactive) | -0.0988 (inactive) | 0.323 (inactive) | 1.35 (inactive) | 1.35 (inactive) | -1.09 | 0.492
COCCCNC(=O)[C@@]1(Sc2ccc(C)cc2)CC(=O)N(Cc2cc(C(F)(F)F)cc(C(F)(F)F)c2)[C@@H]1c1ccc(CO)cc1 | -0.092 | -0.138 (inactive) | -0.538 (inactive) | -0.669 (inactive) | 0.158 (inactive) | -0.219 (inactive) | 0.0881 (inactive) | 0.231 (inactive) | -0.368 | -0.0571
CCOC(=O)C[C@H]1[C@H](OC(=O)c2ccc(C(=O)c3ccccc3)cc2)[C@@H](NC(=O)c2ccc3ccccc3c2)c2cc(OCCCO)ccc2N1C(=O)c1ccccc1 | -0.55 | -0.592 (inactive) | -0.377 (inactive) | -0.46 (inactive) | 0.055 (inactive) | -0.617 (inactive) | 0.347 (inactive) | 0.212 (inactive) | -0.539 | -0.0367
